High-throughput results from PubChem.
POLK inh – blocks human DNA polymerase kappa activity | Q9UBT6 | purified Pol kappa, fluorescent DNA synthesis assay, 10 min | Potency, µM (highest dose often 107 µM), usual class: inhibitors | actives 0.53% (n = 400,000)
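10 nM Pol kappa was preincubated with compounds for 15 min at room temperature. Reaction started with 50 nM (final) substrate. Fluorescence read kinetically at 0 and 10 min.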
POLI inh – inhibitors of human DNA polymerase iota; Potency, µM (doses to about 115 µM), most hits filed as inhibitors; Pol iota fluorescent replication assay, 10 min; actives 1% (n = 390,000)
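Fluorescent replication assay read twice, at 0 min and 10 min after adding 50 nM (final) substrate. Enzyme (10 nM) and compounds were first incubated 15 min at room temperature; enzyme-free buffer wells were negative controls.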
APE1 inh – APE1 (human) endonuclease inhibition | Potency, µM (series often up to 65.8 µM), most hits filed as inhibitors | actives 0.35% (n = 350,000) | recombinant APE1, TAMRA/BHQ-2 abasic DNA cleavage fluorescence | P27695; further: nearly all actives have a fitted effect of over 55% in size
Target sequence (P27695 whole entry, looked up): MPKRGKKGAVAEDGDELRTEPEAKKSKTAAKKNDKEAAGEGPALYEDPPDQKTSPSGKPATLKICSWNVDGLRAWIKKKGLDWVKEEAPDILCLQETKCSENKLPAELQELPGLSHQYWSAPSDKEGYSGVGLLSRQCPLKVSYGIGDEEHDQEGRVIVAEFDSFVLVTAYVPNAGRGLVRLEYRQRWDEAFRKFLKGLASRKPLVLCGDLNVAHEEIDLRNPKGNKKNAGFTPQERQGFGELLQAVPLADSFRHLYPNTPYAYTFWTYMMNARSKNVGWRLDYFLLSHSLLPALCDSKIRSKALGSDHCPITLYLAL
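APE1 at 0.75 nM preincubated 15 min at room temperature with compound. Reaction then started with 50 nM double-stranded THF-abasic substrate labelled with TAMRA/BHQ-2, and 525/598 nm fluorescence read kinetically. Activity taken as third-minus-first read difference, normalized to DMSO and NSC13755 controls.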
Pol eta inh – DNA polymerase eta (human) inhibition | recombinant Pol eta, fluorescent DNA replication assay | AID 588591 | Potency, µM (series often up to 114 µM), usual class: inhibitors | Q9Y253 | actives 1.2% (n = 390,000)
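Pol eta (10 nM) was preincubated with compounds for 15 min at room temperature, after which fluorescent replication substrate (50 nM final) was added to start the reaction. Fluorescence was read kinetically at 0 and 10 min.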
Pol beta inh – blocks human DNA polymerase beta activity; P06746; Pol beta primer extension/strand displacement, fluorescence kinetic; Potency, µM (doses to about 114 µM), actives largely listed as inhibitors; actives 1.3% (n = 340,000)
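Values derive from four-parameter Hill fits of normalized kinetic data: reads at 0 and 10 min following addition of 50 nM substrate to 10 nM Pol beta preincubated 15 min with compound.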
GLS inh – blocks human kidney-isoform glutaminase activity; O94925; GLS enzymatic activity, qHTS titration; Potency, µM (doses to about 45.5 µM), actives largely listed as inhibitors; actives 0.21% (n = 410,000)
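Two-point fluorescence kinetic (t0, 30 min RT) for hKGA; glutamate detected via glutamate oxidase–HRP–Amplex Red. Substrate: 1 mM L-glutamine solution; buffer 45 mM KH2PO4, pH 8.2.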
Each line names hits and unclear results; the compound was inactive in the other large screens; ! = repeats disagree. Most compounds without a hit are left out; they make up all but 2.4% or so of the library. The call rests on the fitted dose curve; in most records, active means well fitted curve in the direction sought with a large enough effect; inconclusive means small, poorly fitted or top-dose-only effect, or another doubt; inactive means no such curve, though single readings can be large; an effect the other way counts as inactive or inconclusive.

COc1ccc(/C=C2\SC(=S)N(CCCC(=O)Nc3ccc(O)cc3)C2=O)cc1	none
CCOc1ccc(NC(=O)c2nnn(CC(=O)Nc3ccccc3OCC)c2N)cc1	none
CC(C)(C)OC(=O)C[C@@H]1C/C=C\C[C@H](CC(=O)NCCO)C(=O)N2CCC[C@H]2COC1=O	POLI inh inconclusive, APE1 inh 6.7µM (no result: Pol beta inh)
O=C(O)c1ccc(-c2ccc(/C=N/Nc3ccc([N+](=O)[O-])cc3)o2)cc1	Pol eta inh 50µM, Pol beta inh inconclusive
CC(C)(C)N=Cc1c(O)ccc2oc3c(c12)CCCC3	POLI inh inconclusive, Pol eta inh 40µM
CNC(=O)COC(=O)c1c2c(nc3ccccc13)CCC2	POLK inh inconclusive, POLI inh 8.91µM, Pol eta inh 25.1µM, Pol beta inh 20µM, GLS inh inconclusive
Cc1ccc(/C=N/Nc2nc3ccccc3s2)o1	GLS inh 8.91µM
O=c1c(S(=O)(=O)c2ccc(Cl)cc2)cn(Cc2ccccc2F)c2ccc(F)cc12	none
O=C(NCCS(=O)(=O)NC1CCCCC1)c1ccc2c(c1)OCO2	none (no result: Pol beta inh)
Cc1ccc(/C=N/c2sc3c(c2C#N)CCC3)o1	POLI inh inconclusive, Pol eta inh inconclusive
O=C(O)C1Nc2c(C(F)(F)F)ccc(Cl)c2C2C=CCC12 (stereo unspecified)	POLI inh inconclusive, Pol eta inh inconclusive, Pol beta inh 45µM
O=C(Cc1cccs1)Nc1nnc(-c2ccncc2)s1	POLI inh 63µM, Pol beta inh inconclusive
Cc1ccc(N=Nc2ccc(N)cc2C)c(S(N)(=O)=O)c1	Pol eta inh inconclusive, Pol beta inh inconclusive
CC(=O)c1ccc(S(=O)(=O)N2CCN(C(C)=O)CC2)cc1	Pol eta inh 22.4µM
COc1ccc(NC(=O)c2ccco2)cc1NC(=O)COc1ccc(Cl)cc1C	Pol eta inh 79µM, Pol beta inh inconclusive (no result: APE1 inh)
CCn1cc(C(=O)O)c(=O)c2cc(F)c(N3CCN(C(=S)NC(=O)c4ccccc4Cl)CC3)cc21	none
CCCCCCCCCCCCCCCC[N+](C)(C)Cc1ccccc1	GLS inh 31.6µM (no result: POLI inh, APE1 inh, Pol eta inh, Pol beta inh)
COc1ccc(OC)c(-n2c(C)nc3cc(C(=O)O)ccc32)c1	Pol eta inh 79µM
O=C(C[C@@H]1C/C=C\C[C@H](NC(=O)OCC2c3ccccc3-c3ccccc32)C(=O)OC[C@@H]2CCCN2C1=O)N[C@@H](CO)Cc1ccccc1	none (no result: Pol beta inh)
O=C1C=CC2=C3c4cc(O)c(O)cc4C[C@@]3(O)COC2=C1	APE1 inh 12.6µM (no result: POLK inh, POLI inh, Pol eta inh, Pol beta inh, GLS inh)
O=C(N/N=C/c1ccncc1)c1ccccn1	none
Cn1c(SCC(=O)Nc2ccc(Br)cn2)nnc1C1CC1	POLI inh inconclusive, Pol eta inh 79.4µM, Pol beta inh inconclusive
CC(=O)c1ccccc1C(=O)N1CCCC(CNC(=O)c2ccccc2Cl)C1 (stereo unspecified)	none
CNc1nc(-c2ccccc2CN(C)C)nc2ccccc12	none (no result: POLI inh, Pol eta inh, Pol beta inh, GLS inh)
Cc1ccc(S(=O)(=O)NCC(=O)N(CC(=O)NCc2ccco2)Cc2ccco2)cc1	POLK inh inconclusive, POLI inh inconclusive, Pol eta inh 56.2µM
COCCCNc1nc(N)c([N+](=O)[O-])c(Nc2cc(OC)ccc2OC)n1	none
Fc1ccc2[nH]c3c(N4CCc5ccccc5C4)ncnc3c2c1	Pol beta inh 14.1µM
CCOC(=O)c1cnc2cc(F)c(F)cc2c1Nc1ccccc1O	none (no result: APE1 inh)
Cn1c(=O)[nH]c(=O)c2c1nc1n2CCN1c1ccccc1	POLK inh inconclusive, POLI inh 79.4µM (no result: APE1 inh)
COc1ccccc1NC(=O)CCc1nc2sc3c(c2c(=O)[nH]1)CCCC3	POLK inh inconclusive, POLI inh 25.1µM, Pol eta inh 50.1µM (no result: Pol beta inh)
Cc1ccc(-c2ccc(=O)n(CC(=O)N3CCN(c4cccc(C)c4)C(C)C3)n2)cc1 (stereo unspecified)	POLI inh 79.4µM
CC(CN1CCN(c2ccccc2)CC1)c1ccccc1 (stereo unspecified)	POLI inh 44.7µM
O=C(NCc1ccco1)C1CCN(c2nc3ccccc3n2Cc2ccccc2F)CC1	none
Cc1nc2c(-c3ccc(F)cc3)c(C)nn2c(C)c1CCC(=O)NCCN1CCOCC1	none
N#Cc1ccc(CSc2nnc(Cc3cccs3)n2Cc2ccco2)cc1	POLK inh inconclusive, POLI inh 17.8µM, APE1 inh inconclusive, Pol eta inh 22.4µM, Pol beta inh 14.1µM
C#Cc1ccc([C@@H]2C=C(C(=O)O)O[C@H](OCc3ccc(CO)cc3)C2)cc1	POLK inh inconclusive, POLI inh inconclusive, APE1 inh inconclusive, Pol eta inh 39.8µM, Pol beta inh 22.4µM
O=C1N/C(=N\S(=O)(=O)Cc2ccccc2)S/C1=C/c1cccc([N+](=O)[O-])c1	POLI inh inconclusive, Pol eta inh 50µM
CCOC(=O)c1sc2ncn(CC(=O)Nc3ccc(F)cc3F)c(=O)c2c1C	none (no result: APE1 inh)
Cn1c(SCC(=O)N/N=C/C=C/c2ccccc2[N+](=O)[O-])nc2ccccc21	Pol eta inh inconclusive
COc1cc(Cl)c(C)cc1NC(=O)c1ccc(S(C)(=O)=O)cc1	none
O=C(Cc1cccs1)NC1C(=O)N2C(C(=O)[O-])=C(C[n+]3ccccc3)CSC12 (stereo unspecified)	POLK inh 3.5µM, GLS inh 11µM (no result: POLI inh, APE1 inh, Pol eta inh, Pol beta inh)
Cc1cc(O)c2c(c1)C(=O)c1cccc(O)c1C2=O	POLK inh inconclusive, APE1 inh 31.6µM! (no result: POLI inh, Pol eta inh, GLS inh)
COc1cccc2c1C(=O)c1c(O)c3c(c(O)c1C2=O)C[C@@](O)(C(=O)CO)C[C@@H]3O[C@@H]1C[C@H](N)[C@H](O)[C@H](C)O1	APE1 inh 14µM (no result: POLK inh, POLI inh, Pol eta inh, Pol beta inh, GLS inh)
COc1ccccc1C(=O)NC(=O)COC(=O)c1nccnc1N	Pol eta inh 17.8µM (no result: Pol beta inh)
CCCCOCC1CN(c2ccccc2)C(=O)CS1 (stereo unspecified)	Pol eta inh 20µM, Pol beta inh inconclusive
O=C1CSC(c2cccnc2)N1c1ccccc1 (stereo unspecified)	none
COc1cccc2c1C(=O)c1c(O)c3c(c(O)c1C2=O)C[C@](O)(C(C)=O)C[C@H]3O[C@@H]1C[C@H](N)[C@H](O)[C@H](C)O1	POLK inh 2.4µM, APE1 inh 10µM (no result: POLI inh, Pol eta inh, Pol beta inh, GLS inh)
Cc1c2ccncc2cc2c1[nH]c1ccccc12	POLI inh inconclusive (no result: APE1 inh, Pol beta inh)
CCOC(=O)N1CCN(C(=O)CCc2nc3sc4c(c3c(=O)[nH]2)CCCC4)CC1	none
Oc1c(C=C2N=c3ccccc3=N2)sc(=S)n1-c1ccccc1	none
O=C(CSc1ccccc1F)NC(=O)NCc1ccco1	POLI inh inconclusive, APE1 inh inconclusive, Pol eta inh inconclusive, Pol beta inh 10µM
